This is a sample that favours compounds with a hit; in the whole collection about 1.6% have one here.
N-glyco inh = blocks N-linked glycosylation in D54 reporter cells | D54 ERlucT glycosylation luciferase reporter, 24 h; percent of 100 nM tunicamycin response | reporter increase, % at 12.5 µM | hit rate 0.23% among 360,000;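 active means mean luciferase reporter signal, scaled so untreated is 0 and the glycosylation-blocking control 100, at or above a set limit in every replicate; inconclusive means mean reaches the limit but not every replicate does; inactive means mean below the limit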;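 further: luciferase carries N-glycosylation sites so blocking glycosylation raises the light; 0% = median of neutral control wells and 100% = median of 100 nM tunicamycin wells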
RAD54 inh = inhibitors of human RAD54 branch migration | inhibition, % at 10.4 µM | Q92698 | hit rate 0.14% among 360,000 | RAD54 Holliday junction branch migration, FAM/BHQ fluorescence | AID 602329;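 active means mean normalized replicate activity at least 40 and at least half of replicates scoring 40 or more; inconclusive means only one of the two criteria met; inactive means mean below 40 and under half of replicates reaching 40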;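 further: 0% = median of neutral control wells and 100% = median of positive control wells; inhibitors cause a drop in the FAM fluorescence signal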
Myeloid diff MLP = compounds promoting myeloid differentiation; hit rate 1% among 360,000; calls only at 10 µM; ER-HoxA9 myeloid progenitors, lysozyme-GFP differentiation, flow cytometry;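 active means normalized GFP-positive differentiation at or above the plate's own cutoff, the solvent-only control mean plus 3 SD; inconclusive means no clear call, values can overlap the other calls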;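 further: cells exposed to compound for four days before flow analysis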
Vif inh = blocks HIV Vif function; AID 602346; HEK293T cells, Vif self-association by quenched fluorescence, imaging, 24 h; hit rate 0.35% among 340,000; inhibition, % at 7.49 µM; in the data active means inhibition above about 50%, passing the limit was not always enough; inconclusive means no clear call, values can overlap the other calls; inactive means below about 31%
ABCB6 inh MLPCN = human ABCB6 transporter inhibition | Q9NP58 | K562-ABCB6 porphyrin accumulation, flow cytometry, 1 h; hits give low values | hit rate 0.19% among 360,000 | fluorescence ratio to DMSO, % at 10 µM | AID 602162;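 active means fluorescence ratio to DMSO below 75%, the collection mean minus 3 SD; inconclusive means too few cells collected in the well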;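 further: signal is porphyrin accumulated inside mitochondria; 100% equals median channel fluorescence of DMSO control wells; lower ratio means ABCB6 inhibition with less porphyrin fluorescence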
Target sequence (Q9NP58 whole entry, looked up): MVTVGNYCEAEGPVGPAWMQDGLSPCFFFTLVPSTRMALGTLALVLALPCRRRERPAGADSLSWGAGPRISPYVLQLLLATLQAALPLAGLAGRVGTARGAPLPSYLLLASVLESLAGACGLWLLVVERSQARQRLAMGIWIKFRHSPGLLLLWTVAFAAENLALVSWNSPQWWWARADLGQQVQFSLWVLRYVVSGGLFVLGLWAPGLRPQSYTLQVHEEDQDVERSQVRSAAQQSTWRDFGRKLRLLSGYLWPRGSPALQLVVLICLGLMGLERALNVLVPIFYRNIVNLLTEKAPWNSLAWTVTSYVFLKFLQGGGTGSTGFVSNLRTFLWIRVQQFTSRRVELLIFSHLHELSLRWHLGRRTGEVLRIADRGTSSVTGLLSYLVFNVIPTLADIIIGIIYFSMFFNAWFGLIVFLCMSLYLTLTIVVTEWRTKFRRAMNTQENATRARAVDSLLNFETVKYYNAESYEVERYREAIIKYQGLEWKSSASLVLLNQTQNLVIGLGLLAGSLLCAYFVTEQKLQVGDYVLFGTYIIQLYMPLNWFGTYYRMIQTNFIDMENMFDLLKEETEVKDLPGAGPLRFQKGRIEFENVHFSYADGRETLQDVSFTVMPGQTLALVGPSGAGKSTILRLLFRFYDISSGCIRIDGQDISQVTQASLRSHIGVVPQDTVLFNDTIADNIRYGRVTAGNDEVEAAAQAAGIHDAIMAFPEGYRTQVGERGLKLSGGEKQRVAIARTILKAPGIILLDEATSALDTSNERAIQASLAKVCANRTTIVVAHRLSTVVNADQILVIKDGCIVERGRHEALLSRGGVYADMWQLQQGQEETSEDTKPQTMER
Myeloid diff CP1 = promotes myeloid progenitor differentiation; shares compounds with Myeloid diff MLP; hit rate 2% among 2,300; ER-HoxA9 myeloid progenitors, GFP/Mac1 double-positive flow; calls only;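 active means share of green or green-and-red cells above 9 and 9% in run 1 or 4 and 3% in run 2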
GFP autofluor = counter-screen for myeloid differentiation promoters: compound fluorescence; ER-HoxA9 myeloid progenitors, no estrogen, GFP autofluorescence flow cytometry; vehicle wells 0%, positive control 100%; AID 651707; fluorescence response, % (no concentration beside the values); hit rate 7.4% among 2,300; shares compounds with Myeloid diff MLP;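 active means over 5% cells positive for green fluorescent reporter, or over 2% positive for both it and APC stain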;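 further: range taken on the double positive population between DMSO and positive control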
An asterisk follows results filed as active; i = inactive; ? = inconclusive; / = not tested or not shown; + = active, no number.

SMILES	N-glyco inh	RAD54 inh	Myeloid diff MLP	Vif inh	ABCB6 inh MLPCN	Myeloid diff CP1	GFP autofluor
CC1=C([C@H](O)CCc2ccccc2)[C@H](CO)n2c(=O)n(-c3ccccc3)c(=O)n2C1	/	-2	/	/	/	/	/
O=C(NCc1ccco1)c1cnn2c(C(F)(F)F)cc(-c3ccccc3)nc12	3	-11	?	-5	97	/	/
COc1ccc([C@H]2C[C@H](n3cc(-c4ccc(F)cc4)nn3)[C@@H](O)CN2CC2CCCCC2)cc1	-3	-7	+	20	100	i	0
Cc1ccc(-c2c(C#N)c(N)n3c(nc4ccccc43)c2C#N)cc1	-5	/	i	/	118	/	/
CC(C)(C)c1ccc(OCc2ccc(C(=O)NN)o2)cc1	3	/	+	-5	95	i	0
COc1cc(/C=C2\NC(=S)N(C)C2=O)ccc1O	0	/	+	1	103	i	5.1*
COc1ccc(C(CCNCc2ccccc2)c2ccc(F)cc2)cc1 (stereo unspecified)	-11	0	i	-5	93	i	2
Cc1ccc(S(=O)(=O)N(C)C[C@@H]2Oc3c(NC(=O)Nc4cccc5ccccc45)cccc3C(=O)N([C@@H](C)CO)C[C@H]2C)cc1	/	2	/	/	/	/	/
N=c1c2c(n(Cc3ccccc3)c3c1CCC3)CCC2	-4	-9	+	-19	98	i	0
Cc1ncsc1CCSc1nc2ccccc2c(=O)n1C	-1	-2	i	-6	89	i	0
Nc1nc(-c2ccc(F)cc2)cc(C(F)(F)F)n1	2	-4	i	-5	88	i	1
COC(=O)c1cccc(C(=O)Nc2ccc(F)cc2)n1	-1	-9	i	1	86	i	0
CCOC(=O)Cc1csc(NC(=O)c2sc3nc4cc(C)ccc4cc3c2N)n1	0	/	i	-1	154	i	1
CCCC1=[N+](CC(=O)c2ccc(Br)cc2)CCn2cccc21	-2	-5	i	-2	109	i	3
CCc1ccc(NC(=O)CSCc2ccc(C(=O)O)cc2)cc1	0	/	i	-3	94	i	0
Oc1oc(-c2ccco2)nc1C=Nc1cccc(Cl)c1	1	-7	i	/	98	/	/
COc1cccc(NC(=S)N(CCc2c(C)[nH]c3ccc(C)cc23)Cc2cccs2)c1	-4	-6	i	0	91	/	/
CCc1nc2ccccc2c(C(=O)NCc2ccccc2)c1C	-3	/	i	-5	98	i	0
COC(=O)C1=C(C)N(Cc2ccccc2)C(=NCc2cc(OC)c(OC)c(OC)c2)N[C@H]1CCc1ccccc1	-7	14	+	/	94	i	0
O=C(O)c1ccc(Nc2ncnc3scc(-c4ccccc4)c23)cc1	0	/	+	4	108	i	0
CCOC(=O)c1cc2c(=O)n3ccccc3nc2n(C(C)C)c1=NC(=O)c1c(-c2c(F)cccc2Cl)noc1C	-5	/	+	2	135	i	0
CC(C)(C)c1ccc(S(=O)(=O)NC(=O)C2(C)CCN2C(=O)Cc2cc(F)ccc2F)cc1 (stereo unspecified)	1	-18	i	-5	107	/	/
CCOc1ccccc1CNc1nnnn1C	-1	-1	i	-1	97	/	/
C[C@@H]1CN([C@@H](C)CO)S(=O)(=O)c2ccc(C3=CCCC3)cc2O[C@H]1CN(C)C	/	-5	/	/	/	/	/
Cc1cc(C)c2cccc(N)c2n1	9	-1	i	-2	109	/	/
SMILES	N-glyco inh	RAD54 inh	Myeloid diff MLP	Vif inh	ABCB6 inh MLPCN	Myeloid diff CP1	GFP autofluor
Cc1ccc2[nH]c(CCN(C)C)c(CN3CCOCC3)c2c1	-3	12	i	-5	98	i	0
CC(C)OC(=O)NC(C)(C)COC(=O)Nc1cccc(Cl)c1	-1	6	i	-4	97	i	0
COc1ccc(-c2cc(C(=O)N3CCCCCC3)c3ccccc3n2)c(OC)c1	0	-6	+	8	101	i	0
O=C(c1cc2c(s1)-c1ccccc1OC2)N1CCCC1	-2	0	i	1	102	i	0
Cc1nn(C)cc1NC(=O)C[C@@H]1CC[C@H]2[C@H](COc3ccc(NC(=O)NC(C)C)cc3C(=O)N2C)O1	/	1	/	/	/	/	/
O=c1[nH][nH]c(-c2ccccc2O)c1C(C[N+](=O)[O-])c1ccc(Cl)cc1Cl (stereo unspecified)	0	-2	i	7	99	i	1
COc1ccc(OC)c(N(CC(=O)Nc2ccc(NC(C)=O)cc2)S(C)(=O)=O)c1	3	-18	i	-2	97	/	/
O=C(CSc1nnc2scc(-c3ccccc3)n12)N1CCCc2ccccc21	0	5	i	/	102	i	0
OC(CSc1ccccn1)CC(O)c1ccccc1 (stereo unspecified)	/	-11	/	/	/	/	/
O=C(CNC(=O)c1ccc(Br)o1)Nc1ccc(N2CCCCCC2)cc1	3	6	+	0	105	i	0
CCCCCNC(=O)C(c1ccc(C#N)cc1)n1c(=O)c(-c2ccco2)nc2ccccc21 (stereo unspecified)	/	/	i	/	/	i	1
Cc1ccc(C(=O)N2CCN(S(=O)(=O)c3ccccc3)CC2)cc1	-3	/	i	4	98	/	/
CCc1nc(SCC(=O)c2c[nH]c3ccccc23)n[nH]1	3	/	i	-2	120	i	1
O=C(Nc1ccc(N2CCN(C(=O)c3cccs3)CC2)cc1)c1ccccc1Cl	-1	-7	i	-1	102	/	/
O=C(C1=C[C@@H](c2ccc(Br)cc2)C[C@@H](OCc2ccc(CO)cc2)O1)N1CCCC1	/	-6	/	/	/	/	/
CCCCN1C(N)=NC[C@H]1Cc1ccc(O)cc1	1	4	i	-2	91	/	/
CC(NC(=O)CNC(=O)[C@@H]1Cc2ccccc2CN1)c1ccccc1 (stereo partly specified)	3	4	i	-1	99	/	/
COc1ccccc1-c1ccc2c(c1)O[C@@H](CN(C)C(=O)Nc1cccc(F)c1)[C@H](C)CN([C@H](C)CO)S2(=O)=O	-1	3	i	-2	93	i	2
CCOC(=O)/C=c1/s/c(=C/c2ccc3cc(OC)ccc3c2)c(=O)n1CC(=O)NCC1CCCO1 (stereo unspecified)	-2	/	i	-13	99	/	/

High-throughput results as filed in PubChem BioAssay.
